# Test results: PubChem BioAssay (NCATS)
# Results filed as inconclusive are left out. Where a call stands in place of a potency, no number is given. The source made the active and inactive calls. Calls come from the whole dose curve; as a rule, active = well fitted inhibition curve with a large enough effect; inconclusive = small, poorly fitted or top-dose-only effect; inactive = no such curve, though single readings can be large or run the other way.
# Target: N-terminal Xaa-Pro-Lys N-methyltransferase 1 (Homo sapiens) (UniProt Q9BV86)
# Assay: qHTS Assay for Inhibitors of N-terminal methyltransferase 1 (NTMT1): LOPAC validation of the NTMT1 SAHH-coupled ThioGlo3 Assay (AID 1347143);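 note: SAH from peptide methylation measured as thiol fluorescence via SAHH coupling and ThioGlo3; nearly all actives have a fitted effect of over 70% in size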
# Details: recombinant NTMT1, SAHH-coupled ThioGlo3 fluorescence; series mostly up to 114 µM
# How it was run: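 Inhibition of NTMT1 methylation of peptide SPKRIA is followed by converting SAH with SAHH and labelling the released thiol with ThioGlo3. Plates are read at 340/450nm before and 30 min after reagent addition, both at room temperature.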
# Potency is the fitted concentration of half-maximal effect.
# Chain of N-terminal Xaa-Pro-Lys N-methyltransferase 1 (Homo sapiens) (Q9BV86 whole entry, looked up): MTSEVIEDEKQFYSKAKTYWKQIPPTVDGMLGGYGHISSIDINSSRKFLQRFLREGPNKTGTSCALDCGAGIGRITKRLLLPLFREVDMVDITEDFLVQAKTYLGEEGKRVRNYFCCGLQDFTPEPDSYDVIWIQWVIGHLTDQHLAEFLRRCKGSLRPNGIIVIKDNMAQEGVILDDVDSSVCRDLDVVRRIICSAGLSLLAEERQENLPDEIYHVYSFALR
row,Structure (SMILES),Potency
1,N[C@@]1(C(=O)O)CC[C@@H](C(=O)O)C1,inactive
2,CCN1C[C@@]2(COC)C3[C@@H](OC)C4[C@H]1C3([C@@H]1C[C@@]3(O)[C@H](OC(=O)c5ccccc5)[C@@H]1[C@]4(OC(C)=O)[C@@H](O)[C@@H]3OC)[C@H](OC)C[C@H]2O,inactive
3,N#C/C(=C/c1ccc(O)c(O)c1)C(N)=S,44.7 µM (active)
4,CN(C(=O)Cc1ccc(Cl)c(Cl)c1)C(CN1CCCC1)c1cccc(OCC(=O)O)c1 (stereo not drawn),inactive
5,CC(C)(O)[C@@H]1[C@H]2OC(=O)[C@@H]1[C@]1(O)C[C@H]3O[C@]34C(=O)O[C@H]2[C@]14C (tested in a mixture with another compound),inactive
6,NC(C(=O)O)c1cc(=O)[nH]o1 (stereo not drawn),inactive
7,NC(=O)COc1c(F)cc(SCCNS(=O)(=O)c2ccccc2)cc1F,inactive
8,CCN(CC)c1ncnc2c1ncn2[C@@H]1O[C@H](COP(=O)(O)OP(=O)(O)C(Br)(Br)P(=O)(O)O)[C@@H](O)[C@H]1O,inactive
9,O=C1C=CC(=O)C=C1,inactive
10,CC1(C(=O)O)C2CCC(O2)C1(C)C(=O)O (stereo not drawn),inactive
11,CCS(=O)(=O)Nc1cccc(C(=C2CCCCC2)c2cnc[nH]2)c1,inactive
12,O=P(O)(O)C(Cl)(Cl)P(=O)(O)O,inactive
13,NCC(CP(=O)(O)O)c1ccc(Cl)cc1 (stereo not drawn),inactive
14,C[N+]1(C)CCN(c2ccccc2)CC1,28.2 µM (active)
15,CN1CC[C@@]2(C)c3cc(O)ccc3N(C)C12 (stereo partly drawn),44.7 µM (active)
16,CCCN(CCC)CCc1ccc(O)c(O)c1,inactive
17,CCCCCCCCCCCCCC(=O)O[C@@H]1[C@@H](C)[C@@]2(O)[C@@H](C=C(CO)C[C@@]3(O)C(=O)C(C)=C[C@@H]23)C2C(C)(C)[C@@]21OC(C)=O (stereo partly drawn),inactive
18,CC(C)(C)OC(=O)NC1[C@H]2CNC[C@@H]12 (stereo partly drawn),inactive
19,NNC(=O)c1ccc(O)cc1,inactive

row,Structure (SMILES),Potency
1,c1ccc2c(c1)[I+]c1ccccc1-2,50.1 µM (active)
2,Clc1cc(I)cc(Cl)c1NC1=NCCN1,inactive
3,C[C@]12Cc3cn4c(nc3C=C1CCC1C2CC[C@@]2(C)[C@H]1CC[C@@]2(O)C#N)nc1ccccc14 (stereo partly drawn),inactive
4,Nc1ncnc2c1ncn2[C@@H]1O[C@H](COP(=O)(O)CP(=O)(O)OP(=O)(O)O)C(O)[C@H]1O (stereo partly drawn),inactive
5,CN1CCc2cccc(Cl)c2CC1,inactive
6,CCCN(CCC)C1Cc2cc(OC)c(OC)cc2C1,inactive
7,CCNC(=O)[C@H]1O[C@@H](n2cnc3c(N)ncnc32)[C@H](O)C1O (stereo partly drawn),inactive
8,NC(=O)CI,20 µM (active)
9,C[N+]1(C)CCOC(O)(c2ccc(-c3ccc(C4(O)C[N+](C)(C)CCO4)cc3)cc2)C1 (stereo not drawn),inactive
10,CC(C)CC(NP(=O)(O)O[C@@H]1O[C@@H](C)[C@H](O)[C@@H](O)[C@H]1O)C(=O)NC(Cc1c[nH]c2ccccc12)C(=O)O (stereo partly drawn),inactive
11,CC(N)[C@H](O)c1ccc(O)c(O)c1 (stereo partly drawn),50.1 µM (active)
12,c1ccc2cc(CC3=NCCN3)ccc2c1,inactive
13,C#CCN[C@H](C)Cc1ccccc1,inactive
14,C[C@H](N)CN1CCc2ccc(Br)cc21,inactive
15,c1ccc2c(N3CCNCC3)cccc2c1,50.1 µM (active)
16,CC1OC1P(=O)(O)O (stereo not drawn),inactive
17,C[N+]1(C)CCC(OC(=O)C(c2ccccc2)c2ccccc2)CC1,63.1 µM (active)
18,NCCc1c[nH]c2ccc(C(N)=O)cc12,inactive
19,O=[N+]([O-])c1cc(O)c(O)c([N+](=O)[O-])c1,44.7 µM (active)
